Test results taken from PubChem BioAssay (EPA / NIEHS).
Inconclusive results are not listed. The source made the active and inactive calls. The calls were made as follows: active = hit-call score of the fitted dose curve at least 0.9, where 1 is the maximum; inconclusive = response in the unintended direction; inactive = score below 0.9.

Each compound was assayed against human Thyroid Receptor alpha (THRa1), THRA (gene 7067) (UniProt P10827) (assay: ATG_THRa1_TRANS: Attagene TRANS-FACTORIAL HepG2 Assay for human Thyroid Receptor alpha (THRa1) (AID 2283014)).
human Thyroid Receptor alpha (THRa1), THRA (gene 7067), sequence (P10827 whole entry, looked up, the tested form may be a part): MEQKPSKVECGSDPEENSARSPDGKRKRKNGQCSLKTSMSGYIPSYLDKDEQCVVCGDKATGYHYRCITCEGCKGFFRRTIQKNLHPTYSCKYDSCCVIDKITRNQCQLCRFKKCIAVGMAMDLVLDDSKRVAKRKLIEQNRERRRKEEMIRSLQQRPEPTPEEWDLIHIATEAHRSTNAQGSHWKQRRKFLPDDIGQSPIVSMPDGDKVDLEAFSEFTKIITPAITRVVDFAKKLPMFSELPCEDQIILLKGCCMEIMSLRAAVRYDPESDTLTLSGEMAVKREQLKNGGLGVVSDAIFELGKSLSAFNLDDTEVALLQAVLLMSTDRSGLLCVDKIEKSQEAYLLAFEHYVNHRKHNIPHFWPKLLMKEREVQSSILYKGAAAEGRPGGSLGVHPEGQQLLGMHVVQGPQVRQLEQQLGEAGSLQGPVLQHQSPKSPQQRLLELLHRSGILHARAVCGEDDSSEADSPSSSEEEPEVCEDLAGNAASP
How it was run: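 First, HepG2 cells receive multiple GAL4-UAS reporter units and the chimeric receptor. They are then dosed for 24 h, after which RNA is reverse-transcribed, amplified, labelled, HpaI-cut and sized by capillary electrophoresis; gain relative to DMSO is scored.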

SMILES	outcome	AC50
BrCCCCBr	inactive	
C1CN2CCN1CC2	inactive	
Fc1cccc(Cl)c1CCl	inactive	
CC(=O)C(F)(F)C(F)(F)F	inactive	
NNCCO	inactive	
COC(F)(C(F)(F)C(F)(F)F)C(F)(C(F)(F)F)C(F)(F)F (stereo not drawn)	inactive	
CNC(=O)CSP(=O)(OC)OC	inactive	
CCOP(=S)(OCC)Oc1ccc(Cl)cc1Cl	inactive	
Cl[C@H]1OCCO[C@@H]1Cl	inactive	
O=S1OC[C@@H]2[C@H](CO1)[C@]1(Cl)C(Cl)=C(Cl)[C@@]2(Cl)C1(Cl)Cl (stereo partly drawn)	inactive	
O=NN1CCCCCC1	inactive	
O=C1C[C@@H]2OCC=C3CN4CC[C@]56c7ccccc7N1[C@H]5[C@H]2[C@H]3C[C@H]46	inactive	
Nc1ccc(-c2ccccc2)cc1	inactive	
NC(=O)c1ccc(N)nc1	inactive	
O=C(NC(=O)c1c(F)cccc1F)Nc1cc(Cl)c(Oc2ncc(C(F)(F)F)cc2Cl)c(Cl)c1	inactive	
c1csc(-c2ccc(-c3cccs3)s2)c1	inactive	
C#C[C@]1(O)CC[C@H]2[C@@H]3CCC4=CC(=O)CC[C@]4(C)[C@H]3CC[C@@]21C	inactive	
CCC[CH2][Sn]([CH2]CCC)([CH2]CCC)[CH2]CCC	inactive	
CCCCN(CCCCO)N=O	inactive	

SMILES	outcome	AC50
C[N+](C)(C)Cc1ccccc1	inactive	
CC(=O)CN(CC(C)=O)N=O	inactive	
O=C(CCl)Nc1ccccc1	inactive	
Brc1ccc(Br)cc1	inactive	
COC(=O)Nc1cccc(OC(=O)Nc2cccc(C)c2)c1	inactive	
CC(c1ccc(O)cc1)c1ccc(O)cc1	inactive	
CNC(=O)O/N=C/C(C)(C)S(C)(=O)=O	inactive	
Nc1ccc(Br)cc1	inactive	
CNC(=O)N(C)c1nc2ccccc2s1	inactive	
C1CCC(C2CCCCC2)CC1	inactive	
CC(C)(c1ccccc1)c1cc(-n2nc3ccccc3n2)c(O)c(C(C)(C)c2ccccc2)c1	inactive	
O=NN1CCOCC1	inactive	
COc1ccc([N+](=O)[O-])cc1O	inactive	
COc1ccc(N)cc1	inactive	
CC(C)[N+](=O)[O-]	inactive	
CC(C)[C@H](C(=O)OC(C#N)c1cccc(Oc2ccccc2)c1)c1ccc(OC(F)F)cc1 (stereo partly drawn)	inactive	
O=C1c2ccccc2C(=O)C1C(=O)C(c1ccccc1)c1ccc(Cl)cc1 (stereo not drawn)		7.69 µM (active)
c1cc[c]([Sb]([c]2ccccc2)[c]2ccccc2)cc1	inactive	
Brc1c(Br)c(Br)c(Oc2c(Br)c(Br)c(Br)c(Br)c2Br)c(Br)c1Br	inactive	
